# Test results from PMC11006913.
# Numbering of substitutions follows the chain as printed.
# Assays:
# Test in all cases: PBM; 200 nM protein, PBS
# Conditions in all cases: dsDNA, one strand shown
# PRRX1 [1] = target: PRRX1 (Homo sapiens, UniProt P54821 80-166, F113S)
# HOXB6 [2] = target: HOXB6 (Homo sapiens, UniProt P17509 132-218, K202E)
# MSX2 [3] = target: MSX2 (Homo sapiens, UniProt P35548 130-214)
# MSX2 [4] = target: MSX2 (Homo sapiens, UniProt P35548 130-214, F161Y)
# PRRX1 [5] = target: PRRX1 (Homo sapiens, UniProt P54821 80-166)
# Chain of PRRX1 (Homo sapiens, UniProt P54821 80-166) (P54821 80-166): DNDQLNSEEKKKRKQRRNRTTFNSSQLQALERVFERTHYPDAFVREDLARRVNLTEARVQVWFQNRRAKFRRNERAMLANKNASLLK
# HOXB6 [6] = target: HOXB6 (Homo sapiens, UniProt P17509 132-218)
# Chain of HOXB6 (Homo sapiens, UniProt P17509 132-218) (P17509 132-218): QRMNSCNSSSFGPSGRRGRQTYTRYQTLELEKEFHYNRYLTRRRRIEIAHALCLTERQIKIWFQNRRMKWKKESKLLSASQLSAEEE
# ALX4 = ALX4 (Homo sapiens, UniProt Q9H161 200-286)
# Chain of ALX4 (Q9H161 200-286): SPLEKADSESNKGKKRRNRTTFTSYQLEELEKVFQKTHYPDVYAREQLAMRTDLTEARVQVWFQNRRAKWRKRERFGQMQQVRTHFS
# HOXA4 [7] = target: HOXA4 (Homo sapiens, UniProt Q00056 201-287, R217L)
# Chain of HOXA4 (Homo sapiens, UniProt Q00056 201-287, R217L) (Q00056 201-287 R217L): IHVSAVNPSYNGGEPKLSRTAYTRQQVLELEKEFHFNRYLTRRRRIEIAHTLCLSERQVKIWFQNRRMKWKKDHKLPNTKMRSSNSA
# VENTX [8] = target: T1, VENTX (Homo sapiens, UniProt O95231 78-163, R121Q)
# T1 sequence: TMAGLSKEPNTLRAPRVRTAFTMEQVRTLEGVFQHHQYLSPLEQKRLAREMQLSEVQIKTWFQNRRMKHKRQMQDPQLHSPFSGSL
# VENTX [9] = target: T2, VENTX (Homo sapiens, UniProt O95231 78-163, Y115F)
# T2 sequence: T1 sequence with Y38F, Q44R
# PAX4 = target: T3, PAX4 (Homo sapiens, UniProt O43316 9-242, R200Q)
# T3 sequence: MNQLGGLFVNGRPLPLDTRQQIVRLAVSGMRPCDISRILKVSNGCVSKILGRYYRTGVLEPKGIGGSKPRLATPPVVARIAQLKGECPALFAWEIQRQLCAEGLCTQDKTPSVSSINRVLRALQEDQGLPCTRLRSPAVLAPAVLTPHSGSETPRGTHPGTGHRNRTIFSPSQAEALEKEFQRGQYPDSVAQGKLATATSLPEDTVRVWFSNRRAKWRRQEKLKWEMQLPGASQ
# HOXA4 [10] = target: HOXA4 (Homo sapiens, UniProt Q00056 201-287, W262F)
# Chain of HOXA4 (Homo sapiens, UniProt Q00056 201-287, W262F) (Q00056 201-287 W262F): as the sequence (Q00056 201-287 R217L) above, with L17R, W62F counted along it
# HOXA2 [11] = target: HOXA2 (Homo sapiens, UniProt O43364 129-215, R185T)
# Chain of HOXA2 (Homo sapiens, UniProt O43364 129-215, R185T) (O43364 129-215 R185T): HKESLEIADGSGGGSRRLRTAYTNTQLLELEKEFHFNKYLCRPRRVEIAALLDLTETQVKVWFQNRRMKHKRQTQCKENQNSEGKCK
# VAX1 [12] = target: VAX1 (Homo sapiens, UniProt Q5SQQ9 86-172, T142I)
# Chain of VAX1 (Homo sapiens, UniProt Q5SQQ9 86-172, T142I) (Q5SQQ9 86-172 T142I): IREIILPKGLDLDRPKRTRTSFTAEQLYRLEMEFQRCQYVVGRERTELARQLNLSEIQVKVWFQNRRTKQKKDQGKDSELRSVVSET
# VAX1 [13] = target: VAX1 (Homo sapiens, UniProt Q5SQQ9 86-172, K157R)
# Chain of VAX1 (Homo sapiens, UniProt Q5SQQ9 86-172, K157R) (Q5SQQ9 86-172 K157R): as the sequence (Q5SQQ9 86-172 T142I) above, with I57T, K72R counted along it
# HOXA4 [14] = target: HOXA4 (Homo sapiens, UniProt Q00056 201-287, W262R)
# Chain of HOXA4 (Homo sapiens, UniProt Q00056 201-287, W262R) (Q00056 201-287 W262R): as the sequence (Q00056 201-287 R217L) above, with L17R, W62R counted along it
# HOXA4 [15] = target: HOXA4 (Homo sapiens, UniProt Q00056 201-287)
# Chain of HOXA4 (Homo sapiens, UniProt Q00056 201-287) (Q00056 201-287): as the sequence (Q00056 201-287 R217L) above, with L17R counted along it
# HOXB4 = HOXB4 (Homo sapiens, UniProt P17483 148-234, V174I)
# Chain of HOXB4 (P17483 148-234 V174I): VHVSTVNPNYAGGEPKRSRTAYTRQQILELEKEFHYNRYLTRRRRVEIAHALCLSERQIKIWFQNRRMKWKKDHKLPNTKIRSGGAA
# HOXA2 [16] = target: HOXA2 (Homo sapiens, UniProt O43364 129-215, R185K)
# Chain of HOXA2 (Homo sapiens, UniProt O43364 129-215, R185K) (O43364 129-215 R185K): as the sequence (O43364 129-215 R185T) above, with T57K counted along it
# Chain of PRRX1 (Homo sapiens, UniProt P54821 80-166, F113S) (P54821 80-166 F113S): as the sequence (P54821 80-166) above, with F34S counted along it
# Chain of MSX2 (Homo sapiens, UniProt P35548 130-214, F161Y) (P35548 130-214 F161Y): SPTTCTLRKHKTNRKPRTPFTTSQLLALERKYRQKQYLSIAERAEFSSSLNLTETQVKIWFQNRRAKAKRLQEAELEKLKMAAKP
# Chain of HOXB6 (Homo sapiens, UniProt P17509 132-218, K202E) (P17509 132-218 K202E): as the sequence (P17509 132-218) above, with K71E counted along it
# Chain of MSX2 (Homo sapiens, UniProt P35548 130-214) (P35548 130-214): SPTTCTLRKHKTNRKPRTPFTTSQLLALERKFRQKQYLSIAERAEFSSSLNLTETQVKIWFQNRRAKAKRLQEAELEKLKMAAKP
sequence,measurement,setting,value
CAATTACA,binding signal,PRRX1 [1],"10.9 upbm affinity estimate (log intensity, higher = more binding, comparable within an allelic series)"
same,binding signal,HOXB6 [2],"9.87 upbm affinity estimate (log intensity, higher = more binding, comparable within an allelic series)"
same,binding signal,MSX2 [3],"13.7 upbm affinity estimate (log intensity, higher = more binding, comparable within an allelic series)"
same,binding signal,MSX2 [4],"13.3 upbm affinity estimate (log intensity, higher = more binding, comparable within an allelic series)"
same,binding signal,PRRX1 [5],"13.2 upbm affinity estimate (log intensity, higher = more binding, comparable within an allelic series)"
same,binding signal,HOXB6 [6],"11.4 upbm affinity estimate (log intensity, higher = more binding, comparable within an allelic series)"
CAATTATA,binding signal,ALX4,"13.8 upbm affinity estimate (log intensity, higher = more binding, comparable within an allelic series)"
same,binding signal,PRRX1 [1],"11.5 upbm affinity estimate (log intensity, higher = more binding, comparable within an allelic series)"
same,binding signal,HOXB6 [2],"10 upbm affinity estimate (log intensity, higher = more binding, comparable within an allelic series)"
same,binding signal,HOXA4 [7],"12 upbm affinity estimate (log intensity, higher = more binding, comparable within an allelic series)"
same,binding signal,MSX2 [3],"14 upbm affinity estimate (log intensity, higher = more binding, comparable within an allelic series)"
same,binding signal,MSX2 [4],"13.7 upbm affinity estimate (log intensity, higher = more binding, comparable within an allelic series)"
same,binding signal,PRRX1 [5],"13.4 upbm affinity estimate (log intensity, higher = more binding, comparable within an allelic series)"
same,binding signal,HOXB6 [6],"11.9 upbm affinity estimate (log intensity, higher = more binding, comparable within an allelic series)"
AATTAAGG,binding signal,ALX4,"13.6 upbm affinity estimate (log intensity, higher = more binding, comparable within an allelic series)"
AATTAACG,binding signal,VENTX [8],"11.7 upbm affinity estimate (log intensity, higher = more binding, comparable within an allelic series)"
same,binding signal,ALX4,"13.9 upbm affinity estimate (log intensity, higher = more binding, comparable within an allelic series)"
same,binding signal,PRRX1 [1],"11.1 upbm affinity estimate (log intensity, higher = more binding, comparable within an allelic series)"
same,binding signal,VENTX [9],"11.5 upbm affinity estimate (log intensity, higher = more binding, comparable within an allelic series)"
same,binding signal,HOXA4 [7],"12.1 upbm affinity estimate (log intensity, higher = more binding, comparable within an allelic series)"
same,binding signal,PAX4,"12 upbm affinity estimate (log intensity, higher = more binding, comparable within an allelic series)"
same,binding signal,HOXA4 [10],"11.6 upbm affinity estimate (log intensity, higher = more binding, comparable within an allelic series)"
same,binding signal,PRRX1 [5],"13.3 upbm affinity estimate (log intensity, higher = more binding, comparable within an allelic series)"
CAATTAGA,binding signal,VENTX [8],"11.8 upbm affinity estimate (log intensity, higher = more binding, comparable within an allelic series)"
same,binding signal,ALX4,"13.8 upbm affinity estimate (log intensity, higher = more binding, comparable within an allelic series)"
same,binding signal,PRRX1 [1],"10.9 upbm affinity estimate (log intensity, higher = more binding, comparable within an allelic series)"
same,binding signal,HOXA2 [11],"12.5 upbm affinity estimate (log intensity, higher = more binding, comparable within an allelic series)"
same,binding signal,MSX2 [3],"13.8 upbm affinity estimate (log intensity, higher = more binding, comparable within an allelic series)"
same,binding signal,MSX2 [4],"13.4 upbm affinity estimate (log intensity, higher = more binding, comparable within an allelic series)"
same,binding signal,VAX1 [12],"12.2 upbm affinity estimate (log intensity, higher = more binding, comparable within an allelic series)"
same,binding signal,PRRX1 [5],"13.2 upbm affinity estimate (log intensity, higher = more binding, comparable within an allelic series)"
same,binding signal,VAX1 [13],"12.3 upbm affinity estimate (log intensity, higher = more binding, comparable within an allelic series)"
CAATTACG,binding signal,HOXA4 [14],"10.4 upbm affinity estimate (log intensity, higher = more binding, comparable within an allelic series)"
same,binding signal,HOXA4 [7],"11.6 upbm affinity estimate (log intensity, higher = more binding, comparable within an allelic series)"
same,binding signal,HOXA4 [15],"13.1 upbm affinity estimate (log intensity, higher = more binding, comparable within an allelic series)"
same,binding signal,MSX2 [3],"13.7 upbm affinity estimate (log intensity, higher = more binding, comparable within an allelic series)"
same,binding signal,MSX2 [4],"13.4 upbm affinity estimate (log intensity, higher = more binding, comparable within an allelic series)"
same,binding signal,HOXA4 [10],"10.9 upbm affinity estimate (log intensity, higher = more binding, comparable within an allelic series)"
same,binding signal,VAX1 [13],"12.3 upbm affinity estimate (log intensity, higher = more binding, comparable within an allelic series)"
TAATTGAA,binding signal,ALX4,"13.9 upbm affinity estimate (log intensity, higher = more binding, comparable within an allelic series)"
same,binding signal,PRRX1 [1],"11.2 upbm affinity estimate (log intensity, higher = more binding, comparable within an allelic series)"
same,binding signal,HOXA2 [11],"12.5 upbm affinity estimate (log intensity, higher = more binding, comparable within an allelic series)"
same,binding signal,HOXB4,"13.6 upbm affinity estimate (log intensity, higher = more binding, comparable within an allelic series)"
same,binding signal,MSX2 [3],"13.6 upbm affinity estimate (log intensity, higher = more binding, comparable within an allelic series)"
same,binding signal,MSX2 [4],"13.2 upbm affinity estimate (log intensity, higher = more binding, comparable within an allelic series)"
same,binding signal,PRRX1 [5],"13.3 upbm affinity estimate (log intensity, higher = more binding, comparable within an allelic series)"
AATTAGAT,binding signal,ALX4,"13.7 upbm affinity estimate (log intensity, higher = more binding, comparable within an allelic series)"
same,binding signal,PRRX1 [1],"11.1 upbm affinity estimate (log intensity, higher = more binding, comparable within an allelic series)"
same,binding signal,PAX4,"12 upbm affinity estimate (log intensity, higher = more binding, comparable within an allelic series)"
same,binding signal,PRRX1 [5],"13.3 upbm affinity estimate (log intensity, higher = more binding, comparable within an allelic series)"
CAATTAGG,binding signal,VENTX [8],"12 upbm affinity estimate (log intensity, higher = more binding, comparable within an allelic series)"
same,binding signal,VENTX [9],"11.7 upbm affinity estimate (log intensity, higher = more binding, comparable within an allelic series)"
same,binding signal,HOXA2 [11],"12.9 upbm affinity estimate (log intensity, higher = more binding, comparable within an allelic series)"
same,binding signal,HOXA2 [16],"13 upbm affinity estimate (log intensity, higher = more binding, comparable within an allelic series)"
same,binding signal,MSX2 [3],"13.8 upbm affinity estimate (log intensity, higher = more binding, comparable within an allelic series)"
same,binding signal,MSX2 [4],"13.4 upbm affinity estimate (log intensity, higher = more binding, comparable within an allelic series)"
same,binding signal,VAX1 [12],"12.8 upbm affinity estimate (log intensity, higher = more binding, comparable within an allelic series)"
same,binding signal,VAX1 [13],"12.7 upbm affinity estimate (log intensity, higher = more binding, comparable within an allelic series)"
CAAATTAA,binding signal,ALX4,"13.7 upbm affinity estimate (log intensity, higher = more binding, comparable within an allelic series)"
same,binding signal,PRRX1 [1],"11 upbm affinity estimate (log intensity, higher = more binding, comparable within an allelic series)"
same,binding signal,PAX4,"12.2 upbm affinity estimate (log intensity, higher = more binding, comparable within an allelic series)"
same,binding signal,PRRX1 [5],"13.2 upbm affinity estimate (log intensity, higher = more binding, comparable within an allelic series)"
GACAATTA,binding signal,PRRX1 [1],"11 upbm affinity estimate (log intensity, higher = more binding, comparable within an allelic series)"
same,binding signal,HOXB6 [2],"9.96 upbm affinity estimate (log intensity, higher = more binding, comparable within an allelic series)"
same,binding signal,MSX2 [3],"13.8 upbm affinity estimate (log intensity, higher = more binding, comparable within an allelic series)"
same,binding signal,MSX2 [4],"13.4 upbm affinity estimate (log intensity, higher = more binding, comparable within an allelic series)"
same,binding signal,PRRX1 [5],"13.2 upbm affinity estimate (log intensity, higher = more binding, comparable within an allelic series)"
same,binding signal,HOXB6 [6],"11.7 upbm affinity estimate (log intensity, higher = more binding, comparable within an allelic series)"
AATTAGTA,binding signal,VENTX [8],"11.7 upbm affinity estimate (log intensity, higher = more binding, comparable within an allelic series)"
same,binding signal,ALX4,"13.7 upbm affinity estimate (log intensity, higher = more binding, comparable within an allelic series)"
same,binding signal,PRRX1 [1],"11.1 upbm affinity estimate (log intensity, higher = more binding, comparable within an allelic series)"
same,binding signal,VENTX [9],"11.5 upbm affinity estimate (log intensity, higher = more binding, comparable within an allelic series)"
same,binding signal,HOXB6 [2],"9.94 upbm affinity estimate (log intensity, higher = more binding, comparable within an allelic series)"
same,binding signal,PAX4,"11.9 upbm affinity estimate (log intensity, higher = more binding, comparable within an allelic series)"
same,binding signal,MSX2 [3],"13.3 upbm affinity estimate (log intensity, higher = more binding, comparable within an allelic series)"
same,binding signal,MSX2 [4],"12.9 upbm affinity estimate (log intensity, higher = more binding, comparable within an allelic series)"
same,binding signal,HOXA4 [10],"11.5 upbm affinity estimate (log intensity, higher = more binding, comparable within an allelic series)"
same,binding signal,HOXB6 [6],"11.3 upbm affinity estimate (log intensity, higher = more binding, comparable within an allelic series)"
